Results taken from PubChem BioAssay (NCATS).
Results filed as inconclusive are left out. Calls of active or inactive are those of the source. The call rests on the fitted dose curve; in most records, active means well fitted cell-killing curve with a large enough effect; inconclusive means small, poorly fitted or top-dose-only effect, or effect the other way; inactive means no such curve, though single readings can be large or run the other way.

Assay: Quantitative High-Throughput drug screen in 47 multiple myeloma cell lines against the NCATS MIPE library collection: MMM1_PLB cell viability assay (AID 1918976); further: nearly all actives have a fitted effect of over 35% in size
Conditions: MMM1 myeloma cells viability, CellTiter-Glo, 48 h; series mostly up to 45.8 µM
Description: PI: Beverly A. Mock Ph.D.
Laboratory of Cancer Biology and Genetics,
Center for Cancer Research, National Cancer Institute,
National Institute of Health, Bethesda, Maryland
Drug resistance and disease progression are common in multiple myeloma (MM) patients, underscoring the need for new therapeutic combinations. […] We hypothesized that effective combinations would reduce MYC expression and enhance p16 activity. […] These preclinical data identify potentially useful drug combinations for evaluation in drug-resistant MM and reveal potential mechanisms of combined drug sensitivity.
Described herein is the primary MIPE qHTS used to cherrypick compounds. Validated compounds were then further tested for potential synergistic activiy.
[1] Peat TJ, Gaikwad SM, Dubois W, Gyabaah-Kessie N, Zhang S, Gorjifard S, Phyo Z, Andres M, Hughitt VK, Simpson RM, Miller MA, Girvin AT, Taylor A, Williams D, D'Antonio N, Zhang Y, Rajagopalan A, Flietner E, Wilson K, Zhang X, Shinn P, Klumpp-Thomas C, McKnight C, Itkin Z, Chen L, Kazandijian D, Zhang J, Michalowski AM, Simmons JK, Keats J, Thomas CJ, Mock BA. Drug combinations identified by high-throughput screening promote cell cycle transition and upregulate Smad pathways in myeloma. Cancer Lett. 2023 Aug 1;568:216284. doi: 10.1016/j.canlet.2023.216284. Epub 2023 Jun 24. PMID: 37356470; PMCID: PMC10408729.
SEQUENCE No. (e.g., 1, 2, 3, etc.); […] (e.g., Cells, Incubation, Reagent, etc.); VALUE and DESCRIPTION.
1; Cells; 5 uL; white, solid bottom 1536-well Greiner assay plate.
2; Compounds; 23 nL; Kalypsis pin tool (Wako USA) equipped with a 1536-well pin head to transfer to the assay plates.
3; Incubation; 48 hours; 37C incubation.
4; Reagent;5uL; CellTiter Glo (Promega).
5; Detector; 425V; Luminescence; Viewlux PerkinElmer.
NOTES (numbers refer to Sequence numbers above)
1. The cell-based screening methods employed in this study were like those previously published. Briefly, the corresponding myeloma cell lines were screened in 1,536-well plates with 500 cells, 5-uL per well for inhibition of cell viability (assessed by measuring ATP levels with CellTiterGlo).
2. NCATS MIPE 4.0 library of approved and investigational drugs were added using the Kalypsis pin tool. Wells treated with DMSO only for 100% viability and media only for 0% viability were used as controls.
3. The assay plates were covered and incubated for 48 hours in a 37C, 5% CO2 incubator with controlled humidity.
4. After 48 hours, CellTilter-GloTM luminescent substrate mix (Promega) reagent was added to the assay plate and plates we incubated for 5 min at room temperature.
5. Signal was measured as median relative luminescence units on a ViewLux (PerkinElmer) multiplate reader.
[1] Heske CM, Davis MI, Baumgart JT, Wilson K, Gormally MV, Chen L, Zhang X, Ceribelli M, Duveau DY, Guha R, Ferrer M, Arnaldez FI, Ji J, Tran HL, Zhang Y, Mendoza A, Helman LJ, Thomas CJ. Matrix Screen Identifies Synergistic Combination of PARP Inhibitors and Nicotinamide Phosphoribosyltransferase (NAMPT) Inhibitors in Ewing Sarcoma. Clin Cancer Res. 2017 Dec 1;23(23):7301-7311. doi: 10.1158/1078-0432.CCR-17-1121. Epub 2017 Sep 12. PMID: 28899971; PMCID: PMC6636827.
Potency means the concentration at half of the fitted maximal effect.

Q: With Oc1cc(-c2nc(-c3ccccc3)[nH]c2-c2ccncc2)ccc1Cl as the molecule, how does the Potency read?
A: The Potency was 18.7 µM (active).

Q: Which Potency does the source give for COc1ccc(Nc2cc(-c3cnc(N)nc3)nc(N3CCOCC3)n2)cn1 here?
A: The Potency was 1.87 µM (active).

Q: With COc1ccc(S(=O)(=O)Nc2cccnc2Nc2ccc(O)cc2)cc1 as the molecule, how does the Potency read?
A: The Potency was 1.48 µM (active).

Q: With Cc1ccc(-n2[nH]c(C)c(N=Nc3cccc(-c4cccc(C(=O)O)c4)c3O)c2=O)cc1C as the molecule, how does the Potency read?
A: The Potency was 20.9 µM (active).

Q: With Cc1ccc([N+](=O)[O-])cc1S(=O)(=O)N(C)N=Cc1cnc2ccc(Br)cn12 as the molecule, how does the Potency read?
A: Its Potency is 0.0833 µM (active).

Q: For CC(Cc1ccc(O)c(O)c1)(NN)C(=O)O (stereo not given), which Potency is on record?
A: Its Potency is 11.8 µM (active).

Q: For Cc1cc(-c2nnc3n2CCCCC3)c(C)n1-c1ccccc1, which Potency is on record?
A: The Potency was 14.8 µM (active).

Q: For NC(=O)c1ncn([C@@H]2O[C@H](CO)[C@@H](O)[C@@H]2O)c1N, which Potency is on record?
A: Its Potency is 2.64 µM (active).

Q: With CCOC(=O)[C@H](CCc1ccccc1)N[C@@H](C)C(=O)N1[C@@H](C(=O)O)C[C@H]2CCC[C@@H]21 as the molecule, how does the Potency read?
A: Its Potency is 18.7 µM (active).

Q: With N#Cc1cc(NC(=O)Nc2nnc(-c3ccncc3)s2)ccc1-c1cn[nH]c1 as the molecule, how does the Potency read?
A: Its Potency is 3.32 µM (active).

Q: With CC(C)c1cnn2c(NCc3ccccc3)cc(NCCCCCCN)nc12 as the molecule, how does the Potency read?
A: Its Potency is 18.7 µM (active).

Q: Which Potency does the source give for OC[C@H]1OC(O)C[C@@H](O)[C@H]1O (stereo not given in full) here?
A: The Potency was “inactive”.

Q: For Cc1cnc(NC(=O)Nc2cc(Br)c(C)cc2OC[C@@H]2CNCCO2)cn1, which Potency is on record?
A: The Potency was 18.7 µM (active).

Q: With CN1CCCN(C(=O)c2cccc(-c3ccc(C=C4C(=O)Nc5ccc(Cl)cc54)o3)c2)CC1 as the molecule, how does the Potency read?
A: The Potency was 8.33 µM (active).

Q: For CC(C)[C@H](CO)Nc1nc(Nc2cccc(Cl)c2)c2ncn(C(C)C)c2n1, which Potency is on record?
A: Its Potency is 26.4 µM (active).

Q: With N#CC(=Cc1ccc(O)c(O)c1)C(=O)NCc1ccccc1 as the molecule, how does the Potency read?
A: The Potency was 3.32 µM (active).

Q: Which Potency does the source give for CCc1nc(-c2cccc(C)c2)c(-c2ccnc(NC(=O)c3ccccc3)c2)s1 here?
A: The Potency was 16.6 µM (active).

Q: For C=CC(=O)Nc1cc(NC(=O)c2ccc(C)c(NC(=O)c3ccno3)c2)cc(C(F)(F)F)c1, which Potency is on record?
A: The Potency was 20.9 µM (active).

Q: For N#CNC(=NCCCCCCOc1ccc(Cl)cc1)Nc1ccncc1, which Potency is on record?
A: Its Potency is 18.7 µM (active).

Q: Which Potency does the source give for C=Cc1c(C)c2cc3nc(cc4[nH]c(cc5nc(cc1[nH]2)C(C)=C5CCC(=O)O)c(CCC(=O)OC)c4C)[C@@]1(C)C3=CC=C(C(=O)OC)[C@H]1C(=O)OC here?
A: The Potency was 0.332 µM (active).

Q: With CNC(=O)c1cccc(-c2ccc3c(N4CCOC[C@H]4C)nc(N4CCOC[C@H]4C)nc3n2)c1 as the molecule, how does the Potency read?
A: Its Potency is 0.0166 µM (active).

Q: For O=[N+]([O-])c1cn2c(n1)OC[C@@H](OCc1ccc(OC(F)(F)F)cc1)C2, which Potency is on record?
A: Its Potency is 8.33 µM (active).

Q: Which Potency does the source give for CO[C@@H]1[C@@H](O)[C@H](O)[C@@H](n2c3c(Cl)cccc3c3c4c(c5c6cccc(Cl)c6[nH]c5c32)C(=O)NC4=O)O[C@@H]1CO here?
A: The Potency was 5.9 µM (active).

Q: Which Potency does the source give for C[C@@H](Oc1ccc2[nH]nc(C=Cc3cnn(CCO)c3)c2c1)c1c(Cl)cncc1Cl here?
A: Its Potency is 1.87 µM (active).

Q: Which Potency does the source give for COc1cc(C)c(Sc2cnc(NC(=O)c3ccc(CNC(C)C(C)(C)C)cc3)s2)cc1C(=O)N1CCN(C(C)=O)CC1 (stereo not given) here?
A: Its Potency is 7.43 µM (active).

Q: Which Potency does the source give for COc1cc(OC)c(C=CS(=O)(=O)Cc2ccc(OC)c(NCC(=O)O)c2)c(OC)c1 here?
A: Its Potency is 0.743 µM (active).

Q: For Cc1coc2c1C(=O)C(=O)c1c-2ccc2c(C)cccc12, which Potency is on record?
A: Its Potency is 20.9 µM (active).

Q: For CCC(C=C[C@@H]1OC(=O)C=C[C@H]1C)=C[C@H](C)CC=CC(C)=C[C@@H](C)C(=O)[C@@H](C)[C@H](O)[C@@H](C)CC(C)=CC(=O)O, which Potency is on record?
A: Its Potency is 0.0277 µM (active).

Q: For COc1cc(OC)cc(-c2ccc3ncc4ccc(=O)n(-c5ccc(N6CCNCC6)c(C(F)(F)F)c5)c4c3c2)c1, which Potency is on record?
A: Its Potency is 7.43 µM (active).

Q: With C=CC[C@@H]1C=C(C)C[C@H](C)C[C@H](OC)[C@H]2O[C@@](O)(C(=O)C(=O)N3CCCC[C@H]3C(=O)O[C@H](C(C)=C[C@@H]3CC[C@H](O)[C@H](OC)C3)[C@@H](C)[C@@H](O)CC1=O)[C@@H](C)C[C@@H]2OC as the molecule, how does the Potency read?
A: Its Potency is 3.32 µM (active).

Q: With C=C1C(=O)O[C@H]2[C@@H]1CCC(C)=CCC[C@@]1(C)O[C@@H]21 as the molecule, how does the Potency read?
A: Its Potency is 13.2 µM (active).

Q: With COC1=C2C[C@@H](C)C[C@H](OC)[C@@H](O)[C@@H](C)C=C(C)[C@H](OC(N)=O)[C@@H](OC)C=CC=C(C)C(=O)NC(=CC1=O)C2=O as the molecule, how does the Potency read?
A: Its Potency is 1.05 µM (active).

Q: With OCCNC1CCCc2c1[nH]c1ccc(-c3ccccc3)cc21 (stereo not given) as the molecule, how does the Potency read?
A: The Potency was 20.9 µM (active).

Q: For CCc1ccc(C(=O)Nc2cc(CN3CCN(C)CC3)cc(C(F)(F)F)c2)cc1C#Cc1cnc2ccnn2c1, which Potency is on record?
A: Its Potency is 23.5 µM (active).

Q: Which Potency does the source give for Cc1cnn(C)c1C(=O)Nc1cc(Nc2ccc3c(C=Cc4ccccn4)n[nH]c3c2)ccc1F here?
A: Its Potency is 13.2 µM (active).

Q: Which Potency does the source give for COc1cc2c(cc1OC)[C@@H]1C(=O)c3ccc4c(c3O[C@@H]1CO2)C=CC(C)(C)O4 here?
A: The Potency was 0.0187 µM (active).

Q: With Nc1nc(N)c2nc(-c3cccc(O)c3)c(-c3cccc(O)c3)nc2n1 as the molecule, how does the Potency read?
A: Its Potency is 20.9 µM (active).

Q: For N#Cc1ccc(COC[C@H]2O[C@@H](n3c(NCc4ccc(Cl)c(Cl)c4)nc4c(N)ncnc43)[C@@H](O)[C@@H]2O)cc1, which Potency is on record?
A: Its Potency is 4.69 µM (active).

Q: For COc1cc2c(Nc3ccc(Cl)c(Cl)c3F)ncnc2cc1OCC1C[C@@H]2CN(C)C[C@H]2C1, which Potency is on record?
A: Its Potency is 23.5 µM (active).

Q: With CCNC(=O)Nc1ccc(-c2nc3c(c(N4CCOC[C@H]4C)n2)CCN(C2COC2)C3)cc1 as the molecule, how does the Potency read?
A: Its Potency is 0.418 µM (active).
